# Measurements taken from article PMC10726135, “HNF4α isoforms regulate the circadian balance between carbohydrate and lipid metabolism in the liver”.
# In all, about 18,000 sequences were measured (“log2 normalized intensity”: median about 0.39, highest 2% from about 6.6 on). This excerpt belongs to a sample that is enriched for the highest values.
# Molecular target: T1, HNF4alpha2 (COS-7 nuclear extract) (Homo sapiens, UniProt P41235 1-474)
# T1 sequence: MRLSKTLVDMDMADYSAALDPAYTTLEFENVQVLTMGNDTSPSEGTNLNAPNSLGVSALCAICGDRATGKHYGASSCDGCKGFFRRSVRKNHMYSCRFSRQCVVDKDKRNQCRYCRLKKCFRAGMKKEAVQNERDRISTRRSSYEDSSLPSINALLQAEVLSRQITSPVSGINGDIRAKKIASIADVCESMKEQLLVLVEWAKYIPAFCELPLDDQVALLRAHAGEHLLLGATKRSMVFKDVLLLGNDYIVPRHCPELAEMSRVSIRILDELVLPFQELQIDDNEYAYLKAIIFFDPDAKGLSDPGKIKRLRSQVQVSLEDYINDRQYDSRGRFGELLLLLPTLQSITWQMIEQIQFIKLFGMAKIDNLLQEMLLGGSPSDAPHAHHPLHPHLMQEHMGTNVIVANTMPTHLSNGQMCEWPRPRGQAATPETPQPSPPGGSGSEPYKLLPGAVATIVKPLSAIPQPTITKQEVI
# Assay: protein-binding microarray; COS-7 nuclear extract on double-stranded Agilent 4x180k PBM; binding buffer, salt, pH and temperature not given in the material; high values mean tight binding
# Conditions: chain copies: 2; label: 3' end of strand 1 on the slide; dsDNA, one strand shown
# How it was run: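 Nuclear extracts of COS-7 cells transiently transfected with a human HNF4α isoform were applied to a custom Agilent SurePrint G3 4x180k array bearing ~44,000 double-stranded ~60-nt test sequences, each in quadruplicate. The bound protein was imaged on an Agilent G2565CA scanner at 2-µm resolution. Binding signal is the normalized, background-corrected gProcessedSignal from Agilent software.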
row,Sequence,binding signal
1,CTTCTGTTCAGGAGTTGTCTGTCCAGTTCAGCCTAGGGAGATTAGAGTATCGGTCGA,1.56 log2 normalized intensity
2,AGAGCAGGAATTCTGATCTTTGACCTCTCCGCCTAGGGAGATTAGAGTATCGGTCGA,7.34 log2 normalized intensity
3,CTTTAGCACCTTCATCCAAAGATGACCTTTGCCTAGGGAGATTAGAGTATCGGTCGA,7.62 log2 normalized intensity
4,ATGACTCCAAAGTTCAAACTCTGAAAGCACGCCTAGGGAGATTAGAGTATCGGTCGA,2.34 log2 normalized intensity
5,TTGCCCCTTTGACCCTCGGGCCTCCCTAGAGCCTAGGGAGATTAGAGTATCGGTCGA,3.97 log2 normalized intensity
6,CAGGGGTCATCAGATAGATGGTCAGTGAACGCCTAGGGAGATTAGAGTATCGGTCGA,1.44 log2 normalized intensity
7,GCCTTGCTGAGGAATTTGGACTTCAGCCCAGCCTAGGGAGATTAGAGTATCGGTCGA,6.11 log2 normalized intensity
8,AAGAGATAAAAGAGAAGATAATGGATTGGGGCCTAGGGAGATTAGAGTATCGGTCGA,-0.492 log2 normalized intensity
9,TGCTTATCAGTGTACCTGTCCCTACTCAATGCCTAGGGAGATTAGAGTATCGGTCGA,0.371 log2 normalized intensity
10,ATCTGGTGGTGGTTCTTGTTTCATTGCACAGCCTAGGGAGATTAGAGTATCGGTCGA,1.84 log2 normalized intensity
11,TGAACTTTGAACACCTCTTCTTTCTTCTCTGCCTAGGGAGATTAGAGTATCGGTCGA,3.92 log2 normalized intensity
12,TCACAATTAAGCCAAACTTGGGTTTATGGCGCCTAGGGAGATTAGAGTATCGGTCGA,0.583 log2 normalized intensity
13,CTAGGAAACTGACCTTTGCTCATGACTATTGCCTAGGGAGATTAGAGTATCGGTCGA,5.53 log2 normalized intensity
14,CCAGTTCTTTTGACCTTTGCCTCATTCTTAGCCTAGGGAGATTAGAGTATCGGTCGA,6.03 log2 normalized intensity
15,GGTCTCCTTGCCCCACCCCCCACCCCAGAAGCCTAGGGAGATTAGAGTATCGGTCGA,6.86 log2 normalized intensity
16,GTCTAATTGTGCTGAGAGAGTCCTTGTTTGGCCTAGGGAGATTAGAGTATCGGTCGA,1.63 log2 normalized intensity
17,ATCCACCCATCCAAAGGTCAGCAATCTCAAGCCTAGGGAGATTAGAGTATCGGTCGA,2.93 log2 normalized intensity
18,GCCATCTGGTGGACTTTGCTCTGCTCATTTGCCTAGGGAGATTAGAGTATCGGTCGA,6.26 log2 normalized intensity
19,AGTCCCTGTCCCTTCTTGGCAAGTTAATGTGCCTAGGGAGATTAGAGTATCGGTCGA,1.94 log2 normalized intensity
20,CTGTGCTTTGTTTACTTAACCTTTGATCATGCCTAGGGAGATTAGAGTATCGGTCGA,7.05 log2 normalized intensity
21,TCACCAGGATGGGCCATGACCTTTACCCCCGCCTAGGGAGATTAGAGTATCGGTCGA,9.28 log2 normalized intensity
22,AAAGTCCATATTCTTTGTTTGGATGCCAAAGCCTAGGGAGATTAGAGTATCGGTCGA,1.58 log2 normalized intensity
23,ATTCTCTTATCTACTTTAAGATTTGACCCTGCCTAGGGAGATTAGAGTATCGGTCGA,5 log2 normalized intensity

row,Sequence,binding signal
1,CACAAGCTGGGTCAACATCAGCCCTCCTAGGCCTAGGGAGATTAGAGTATCGGTCGA,1.49 log2 normalized intensity
2,TTCAAATTCTTTGCCATGACCTTTGAAGCCGCCTAGGGAGATTAGAGTATCGGTCGA,6.75 log2 normalized intensity
3,AGTGAACTCAAAGAAAAGTTATGTTGGGCAGCCTAGGGAGATTAGAGTATCGGTCGA,1.17 log2 normalized intensity
4,CACAAATTGGAGAGCATCTTGGACTTGGGAGCCTAGGGAGATTAGAGTATCGGTCGA,2.73 log2 normalized intensity
5,CAGTTTGGACTTTGATCCTGATGACTGCAGGCCTAGGGAGATTAGAGTATCGGTCGA,7.49 log2 normalized intensity
6,GGTGAGGGTGAGGGTGAGGGTTAGGGGTTAGCCTAGGGAGATTAGAGTATCGGTCGA,-0.0851 log2 normalized intensity
7,TTCAAAGGACAGACTTTGGACCTGGCCCTCGCCTAGGGAGATTAGAGTATCGGTCGA,5.66 log2 normalized intensity
8,TCTGCACAAAATACAAGTCGTAAAGACCTTGCCTAGGGAGATTAGAGTATCGGTCGA,0.709 log2 normalized intensity
9,AGGTGACCTTTGCTCCGGTTCCCAATAAGTGCCTAGGGAGATTAGAGTATCGGTCGA,5.06 log2 normalized intensity
10,CTTTGGACTTGAATTATCCTTATGGTCTCTGCCTAGGGAGATTAGAGTATCGGTCGA,0.855 log2 normalized intensity
11,GAGCACTCATTCCTATTCGGTGCTGACCTTGCCTAGGGAGATTAGAGTATCGGTCGA,3.47 log2 normalized intensity
12,ACCCTTTGAGTCCTTCATGGCTACCCTTCAGCCTAGGGAGATTAGAGTATCGGTCGA,0.859 log2 normalized intensity
13,GTCCAAGATGGCAATGTTCCTGCTCTGTCAGCCTAGGGAGATTAGAGTATCGGTCGA,-0.996 log2 normalized intensity
14,CACACACACACAGCATTCCATTCATTTTAGGCCTAGGGAGATTAGAGTATCGGTCGA,-0.727 log2 normalized intensity
15,TCTTTTCTAAGACATAACACAGGTGACCTTGCCTAGGGAGATTAGAGTATCGGTCGA,4.03 log2 normalized intensity
16,TCAGGAGTGATGCCAGAAGATTAGTGATGGGCCTAGGGAGATTAGAGTATCGGTCGA,-0.625 log2 normalized intensity
17,AATGGGCAAAGGTCACAAGAGGTGCTGTGTGCCTAGGGAGATTAGAGTATCGGTCGA,4.69 log2 normalized intensity
18,AGGTTAAGACTTTGAATCAGTAAATATTTGGCCTAGGGAGATTAGAGTATCGGTCGA,0.901 log2 normalized intensity
19,TACCTGTGCAGATATTTAACCTTTGATCTGGCCTAGGGAGATTAGAGTATCGGTCGA,7.34 log2 normalized intensity
20,TGGCCTGGGAACTTAGCGATTTGGAACCCAGCCTAGGGAGATTAGAGTATCGGTCGA,0.829 log2 normalized intensity
21,CCTTGGGTCTGTAATCTCACAACTCAGAAGGCCTAGGGAGATTAGAGTATCGGTCGA,0.23 log2 normalized intensity
22,ATGCAAAGCCCTGGCTGACCTTTAGCCTGGGCCTAGGGAGATTAGAGTATCGGTCGA,6.54 log2 normalized intensity
23,CTTGTAAGCCACAGTACAAAGGTGAGCTTTGCCTAGGGAGATTAGAGTATCGGTCGA,3.57 log2 normalized intensity
